We go through 63 molecules from PubChem BioAssay AID707 (Columbia University Molecular Screening Center, 2007).

The whole screen tested about 91,000 compounds, of which about 310 (0.34%) were called active. The sample as a whole holds a higher share of actives than the screen did. Unmarked numbers belong to inactive results. Cut-off read from the data, not from the text of the source: active = inhibition above about 80%; inactive = the rest.

For this test, the target named is Bifunctional epoxide hydrolase 2 (Homo sapiens) (UniProt P34913). In words: sEH enzyme activity blockers – biochemical, human sEH, primary screen (AID 707). The settings on record: recombinant human sEH enzymatic activity assay; at 2 µM; hits give high values.
Sequence of Bifunctional epoxide hydrolase 2 (Homo sapiens) (P34913 whole entry, looked up): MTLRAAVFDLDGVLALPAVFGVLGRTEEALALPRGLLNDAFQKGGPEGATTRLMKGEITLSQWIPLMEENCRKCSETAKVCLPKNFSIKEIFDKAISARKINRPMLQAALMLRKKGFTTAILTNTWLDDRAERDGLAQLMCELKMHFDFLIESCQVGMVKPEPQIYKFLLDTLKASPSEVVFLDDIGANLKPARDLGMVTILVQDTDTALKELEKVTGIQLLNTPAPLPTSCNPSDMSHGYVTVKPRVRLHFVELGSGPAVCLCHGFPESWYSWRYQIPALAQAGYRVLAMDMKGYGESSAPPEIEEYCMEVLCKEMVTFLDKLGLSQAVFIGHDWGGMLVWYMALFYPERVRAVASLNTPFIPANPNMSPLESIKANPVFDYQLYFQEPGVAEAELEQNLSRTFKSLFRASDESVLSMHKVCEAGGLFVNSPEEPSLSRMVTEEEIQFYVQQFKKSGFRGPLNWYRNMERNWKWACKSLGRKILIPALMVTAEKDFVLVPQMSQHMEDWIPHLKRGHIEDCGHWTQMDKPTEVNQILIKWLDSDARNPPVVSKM
For `O=C(CCCN1C(=O)c2cccc3cccc(c23)C1=O)N1CCN(Cc2ccc3c(c2)OCO3)CC1`, the inhibition (usually the drop in the measured response relative to a control, in per cent) is 5.9%.

On to `CCOc1ccc(S(=O)(=O)Nc2nc3cc(OC)ccc3s2)cc1`, for which the inhibition is -14.5%.

Take `O=C(/C=C\NCC(=O)c1ccccc1)c1ccccc1`: the inhibition is 2.3%.

As for `Cc1cc([N+](=O)[O-])c(N2CCC[C@@H]2C(=O)O)c([N+](=O)[O-])c1`, the inhibition was 3.1%.

On to `Cc1cccc(-n2cnc(C(=O)Nc3cccnc3)c2)n1`, for which the inhibition is -6.9%.

`COC(=O)CNC(=O)c1ccccc1[N+](=O)[O-]`: the inhibition is -15.7%.

In the case of `Cc1ccc(-c2nc3ccccc3[nH]2)cc1NC(=O)c1sc2ccccc2c1Cl`, the inhibition was 10.9%.

`Cc1ccc(/C=N/NC(=O)C(NC(=O)c2ccccc2)c2n[nH]c(=O)c3ccccc23)cc1` (stereo not drawn): the inhibition was -0.8%.

For the molecule `CC(C)c1ccc(/C=C/C(=O)NNC(=O)c2cccnc2)cc1`, the inhibition was -2.9%.

Regarding `O=C(Nc1ccc2oc(-c3ccc4ccccc4c3)nc2c1)c1cccs1`, the inhibition was 34.6%.

As to `COc1ccccc1OCCNc1cc(N2CCOCC2)ccc1[N+](=O)[O-]`, the inhibition was -3.3%.

Consider `CCOc1ccc(C(=O)NC2CCN(S(=O)(=O)CC)CC2)cc1`, for which the inhibition was -0.5%.

As for `CC(C)CC(=O)N1CCC(O)(CS(=O)(=O)Cc2ccccc2)CC1`, the inhibition was 1.9%.

Take `Cc1ccccc1CSCCNC(=O)c1ccc(N(C)S(=O)(=O)c2ccccc2)cc1`: the inhibition is 36.1%.

For `COc1ccc(SCc2noc(C(=O)NCC3CCCO3)c2C(=O)O)cc1` (stereo not drawn), the inhibition was 1.5%.

For the molecule `c1ccc2c(C[n+]3csc4ccccc43)cccc2c1`, the inhibition is -9%.

On to `C=CCNc1cnn(-c2ccc(C)cc2)c(=O)c1Cl`, for which the inhibition is 1.9%.

Turning to `Cc1nn(CC(=O)Nc2nc3ccccc3s2)c(C)c1[N+](=O)[O-]`, the inhibition was -6.1%.

Regarding `CCN(CC)CCNc1ccc(Cl)cc1[N+](=O)[O-]`, the inhibition was 6.5%.

As for `Cc1ccc(NC(=S)N/N=C2/CCCc3c(C)cc(C)cc32)cc1`, the inhibition is -9.1%.

In the case of `CC(C)NC(=O)NC(=O)COC(=O)c1ccc(NC(=O)CC#N)cc1`, the inhibition was -6%.

With `CCNC(=S)Nc1cccc(Cl)c1C`, the inhibition was -0.5%.

Consider `COc1cnc(SCc2ccc(Cl)c(Cl)c2)nc1Cl`, for which the inhibition is -5.2%.

`COCc1cc(C)nc2sc3c(=O)n(-c4cccc5ccccc45)nnc3c12`: the inhibition was 3.4%.

Take `CCCCn1c(=S)[nH]c2cc(S(=O)(=O)N3CCCCC3)ccc21`: the inhibition was 6.5%.

Take `Cc1[nH]nc(-c2ccc(OCc3cnn(-c4ccccc4)c3)cc2O)c1Oc1ccc(Cl)cc1`: the inhibition was 11.4%.

Consider `O=C(c1ccc(F)cc1)c1c[nH]c(C(=O)NCc2cccnc2)c1`, for which the inhibition is -11.2%.

Consider `COc1ccccc1NC(=O)[C@H](COCc1ccccc1)NC(=O)OC(C)(C)C`, for which the inhibition was -8.8%.

In the case of `O=C(NC1CCCCC1)c1cc([N+](=O)[O-])ccc1N1CCOCC1`, the inhibition was 2.6%.

With `Cc1cc([N+](=O)[O-])c(NC2CCCCC2)c([N+](=O)[O-])c1`, the inhibition is -4.6%.

As to `COc1cccc(NC(=O)C2c3cc(OC)c(OC)cc3C(=O)N(C)C2c2cccnc2)c1` (stereo not drawn), the inhibition is -8.1%.

`Cc1cc2cc3c(N)[nH]nc3nc2cc1C`: the inhibition is 4.3%.

For `COc1ccc(C(=O)NCCc2ccc(S(N)(=O)=O)cc2)cc1OC`, the inhibition was 6.9%.

Regarding `Cc1c(Br)c([N+](=O)[O-])nn1C(C)C(=O)Nc1nccs1` (stereo not drawn), the inhibition was -4.7%.

Regarding `CCCCCC(=O)Nc1ccc2oc(-c3ccncc3)nc2c1`, the inhibition was 84.3% (active).

`CC(C)NS(=O)(=O)c1ccc(NC(=O)C2CCCCC2)cc1`: the inhibition was -3.1%.

On to `COc1ccccc1N(C)S(=O)(=O)c1ccc(C(=O)N2CCC(C(N)=O)CC2)cc1`, for which the inhibition is 12.9%.

Take `Cc1cccc(N(C(=O)Cc2cccs2)C(C(=O)NC2CCCC2)c2ccsc2)c1` (stereo not drawn): the inhibition is 1.9%.

As for `Cc1ccccc1CSCCNC(=O)c1ccc(Cl)c(S(=O)(=O)N2CCOCC2)c1`, the inhibition was 83.4% (active).

As to `O=C(Cn1cncn1)N/N=C/c1c2ccccc2cc2ccccc12`, the inhibition was 2%.

Consider `N#Cc1ccc(-c2ccc(Cl)cc2)nc1Oc1ccc(F)cc1`, for which the inhibition was 7.8%.

`N/C(=N\OC(=O)c1cc(-c2ccccc2)nc2ccccc12)c1ccncc1`: the inhibition is -2%.

`Cc1cc(/C=C2/SC(=O)N(CC(=O)OC(C)C)C2=O)c(C)n1C`: the inhibition was -9.2%.

As for `O=C(Cc1ccc2c(c1)CCCC2)Nc1ccccc1Cl`, the inhibition is 7.7%.

As for `COc1ccc(C(=O)NC(=S)Nc2ccccc2N2CCN(S(C)(=O)=O)CC2)cc1OC`, the inhibition is 12.4%.

Consider `CC(C)N(c1ccccc1)c1ncnc(NCCC(=O)O)c1[N+](=O)[O-]`, for which the inhibition is -1.2%.

In the case of `C=CCNC(=O)c1sc(SC)cc1-c1ccc(Cl)cc1`, the inhibition is -13.7%.

For the molecule `CCOC(=O)COc1cc(OCC(=O)OCC)c2c(=O)cc(-c3ccccc3)oc2c1`, the inhibition is -14.8%.

For the molecule `Cc1ccccc1N/N=C/c1ccc(N2CCOCC2)cc1`, the inhibition is -9.2%.

`Cc1ccsc1C(C(=O)NC1CCCCC1)N(C(=O)Cc1cccs1)C1CC1` (stereo not drawn): the inhibition is 5.3%.

As for `Cc1ccc2nc(Nc3ccccc3O)nc(-c3ccccc3)c2c1`, the inhibition was 0.8%.

With `CCc1c(C)nc2ncnn2c1N1CCC(C(=O)NCc2ccc3c(c2)OCO3)CC1`, the inhibition is 83.3% (active).

Regarding `CN(C)Cc1ccccc1C1(O)c2ccccc2CSc2ccccc21` (stereo not drawn), the inhibition is 5.7%.

With `CCOC(=O)NCc1ccc2c(c1)OCO2`, the inhibition is 4.7%.

On to `O=[N+]([O-])c1ccc(NCCCN2CCOCC2)c(Cl)c1`, for which the inhibition is 19.3%.

Consider `COc1ccc2c(c1OC)C(=O)c1ccccc1C2=O`, for which the inhibition was -2.2%.

With `COc1cccc(-c2nnc(SCCOc3ccc4c(C)cc(=O)oc4c3)o2)c1`, the inhibition is 12.2%.

Consider `O=C(CSc1ccc(/C=N/NC(=O)c2cccc(F)c2)o1)Nc1ccccc1`, for which the inhibition was 79%.

Take `COc1cc(C(=O)NC(=S)NCc2ccco2)cc(OC)c1OC`: the inhibition was 12%.

As to `CCn1c2ccccc2c2cc(NC(=O)C/C(C)=N/NC(=O)c3ccccc3N)ccc21`, the inhibition was 4.8%.

As for `CN(C)c1ccc(NC(=S)N(CCc2ccccc2)C2CC(=O)N(c3c(Cl)cccc3Cl)C2=O)cc1` (stereo not drawn), the inhibition is 7.8%.

In the case of `CON(C)S(=O)(=O)c1ccc2c(c1)NC(=O)C1CCCN21` (stereo not drawn), the inhibition is -14.7%.

In the case of `CC(Cc1cccs1)NC(=O)NC1CCCCC1` (stereo not drawn), the inhibition was 92.6% (active).
